Data as given in PubChem BioAssay (NCI).
The panel holds about 79,000 compounds, 15% with a hit somewhere; the sample as a whole holds those more often. Active and inactive are the calls of the source. Cut-off read from the data, not from the text of the source: active = growth inhibition above about 70%; inactive = the rest.

Columns and labels:
[1] = NCI Yeast Anticancer Drug Screen. Data for the rad52 strain (AID 147);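 note: 0% = growth of vehicle-treated control cultures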; settings: S. cerevisiae rad52 mutant growth inhibition, stronger effect = higher value
Summary of the method: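 Vehicle-treated cultures served as the reference for growth inhibition of compound-exposed yeast bearing a DNA repair mutation.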

[2] = NCI Yeast Anticancer Drug Screen. Data for the rad50EPP+ strain (AID 151);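 note: 0% = growth of vehicle-treated control cultures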; settings: S. cerevisiae rad50 mutant strain, stronger effect = higher value
Summary of the method: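 In this screen, rad50EPP+ yeast were exposed to compounds. Growth inhibition was scored against vehicle-treated controls.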

[3] = NCI Yeast Anticancer Drug Screen. Data for the rad50 strain (AID 155);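 note: 0% = growth of vehicle-only cultures of the same strain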; settings: S. cerevisiae rad50 strain growth inhibition, stronger effect = higher value
Summary of the method: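 Growth of the mutant yeast was measured after compound exposure and referenced to vehicle-treated cultures.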

[4] = NCI Yeast Anticancer Drug Screen. Data for the mec2-1 strain (AID 157); settings: S. cerevisiae mec2-1 strain, stronger effect = higher value
Summary of the method: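 Vehicle-treated cultures served as reference for growth inhibition of compound-exposed mec2-1 yeast.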

[5] = NCI Yeast Anticancer Drug Screen. Data for the rad14 strain (AID 159);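 note: 0% = growth of vehicle-treated control cultures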; settings: S. cerevisiae rad14 strain growth inhibition, stronger effect = higher value
Summary of the method: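 Here, inhibition of yeast growth was measured after compound exposure, using a strain with a genetic defect in DNA damage repair and vehicle-treated cultures as the reference.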

[6] = NCI Yeast Anticancer Drug Screen. Data for the sgs1 mgt1 strain (AID 161);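 note: 0% = growth of cultures given vehicle only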; settings: S. cerevisiae sgs1 mgt1 strain, stronger effect = higher value
Summary of the method: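 Read-out: growth inhibition vs vehicle controls. Cells: mutant yeast strain deficient in DNA damage repair.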

[7] = NCI Yeast Anticancer Drug Screen. Data for the CLN2oe strain (AID 163);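 note: 0% = growth of vehicle-only control cultures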; settings: S. cerevisiae CLN2oe strain, stronger effect = higher value
Summary of the method: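 Inhibition relative to vehicle-treated yeast is reported. Cells: strain with genetic alteration in cell-cycle control, grown with compound.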

[8] = NCI Yeast Anticancer Drug Screen. Data for the cln2 rad14 strain (AID 165);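 note: 0% = growth equal to vehicle treated cultures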; settings: S. cerevisiae cln2 rad14 strain, stronger effect = higher value
Summary of the method: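 Each compound was tested on cln2 rad14 yeast. Inhibition of growth was calculated against vehicle-exposed controls.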

[9] = NCI Yeast Anticancer Drug Screen. Data for the bub3 strain (AID 167); settings: S. cerevisiae bub3 mutant strain, stronger effect = higher value
Summary of the method: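 Whole-cell yeast assay. The mutant strain was incubated with compounds, and growth inhibition was determined by comparison with vehicle-treated cells.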

[10] = NCI Yeast Anticancer Drug Screen. Data for the wt2 strain (AID 169);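 note: 0% = growth of vehicle-treated yeast cultures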; settings: S. cerevisiae wt2 strain growth inhibition, stronger effect = higher value
Summary of the method: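 Inhibition of yeast growth was determined after compound treatment, normalised to controls receiving only vehicle.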

[11] = NCI Yeast Anticancer Drug Screen. Data for the mlh1 strain (AID 171);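 note: 0% = growth of vehicle-treated control cultures of the same strain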; settings: S. cerevisiae mlh1 strain growth inhibition, stronger effect = higher value
Summary of the method: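 Vehicle-normalised growth inhibition of a repair- or checkpoint-altered yeast strain following compound treatment.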

[12] = NCI Yeast Anticancer Drug Screen. Data for the sgs1 strain (AID 173);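 note: 0% = growth of vehicle-only control cultures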; settings: S. cerevisiae sgs1 mutant, stronger effect = higher value
Summary of the method: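 Screen format: yeast with repair or checkpoint alterations, compound exposure, growth read relative to vehicle.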

[13] = NCI Yeast Anticancer Drug Screen. Data for the mlh1 rad18 strain (AID 175); settings: S. cerevisiae mlh1 rad18 strain growth inhibition, stronger effect = higher value
Summary of the method: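 Vehicle-treated cultures served as the reference for growth inhibition in a yeast strain carrying DNA damage repair alterations exposed to each compound.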

[14] = NCI Yeast Anticancer Drug Screen. Data for the rad18 strain (AID 177); settings: S. cerevisiae rad18 mutant growth inhibition, stronger effect = higher value
Summary of the method: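 Test articles were incubated with altered yeast defective in DNA damage repair. Results are given as inhibition of growth versus vehicle.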

[15] = at 5.0 µM (retest, dose inferred, filed as 0.5)
[16] = at 50.0 µM (retest, dose inferred, filed as 5.0)

Measured: growth inhibition

O=C1CC(=O)N(C2CCCCC2)C(=O)N1c1ccccc1S(=O)(=O)Oc1ccccc1
inactive: [1]; at 1.2 µM 1% | [1]; at 3.7 µM 3% | [1]; at 11.0 µM 4% | [1]; at 33.0 µM 24% | [1]; at 100.0 µM 64% | [2]; at 1.2 µM -22% | [2]; at 3.7 µM -19% | [2]; at 11.0 µM -16% | [2]; at 33.0 µM 2% | [2]; at 100.0 µM -49% | [3]; at 1.2 µM -12% | [3]; at 3.7 µM -3% | [3]; [15] 66% | [3]; at 11.0 µM -12% | [3]; at 33.0 µM 5% | [3]; at 50.0 µM 38.6% | [3]; at 100.0 µM 33% | [4]; at 1.2 µM 11% | [4]; at 3.7 µM 0% | [4]; [15] 69% | [4]; at 11.0 µM -18% | [4]; at 33.0 µM 13% | [4]; at 50.0 µM 41% | [4]; at 100.0 µM 36% | [5]; at 1.2 µM -18% | [5]; at 3.7 µM -22% | [5]; at 11.0 µM -26% | [5]; at 33.0 µM -18% | [5]; at 100.0 µM 18% | [6]; [15] 3% | [6]; [16] 31% | [6]; at 50.0 µM 54.4% | [7]; at 1.2 µM 6% | [7]; at 3.7 µM -1% | [7]; at 11.0 µM 7% | [7]; at 33.0 µM 43% | [8]; [15] 60% | [8]; at 50.0 µM 68% | [9]; at 1.2 µM -13% | [9]; at 3.7 µM 0% | [9]; [15] 25% | [9]; at 11.0 µM 2% | [9]; at 33.0 µM 7% | [9]; [16] 42% | [9]; at 50.0 µM 58.4% | [9]; at 100.0 µM 32% | [10]; at 1.2 µM 0% | [10]; at 3.7 µM -33% | [10]; at 11.0 µM -27% | [10]; at 33.0 µM -3% | [10]; at 100.0 µM 41% | [11]; at 1.2 µM -10% | [11]; at 3.7 µM -19% | [11]; at 11.0 µM -11% | [11]; at 33.0 µM 7% | [11]; at 100.0 µM 46% | [12]; at 1.2 µM -7% | [12]; at 3.7 µM -5% | [12]; at 11.0 µM -1% | [12]; at 33.0 µM 20% | [12]; at 100.0 µM 56% | [13]; [15] 61% | [13]; at 50.0 µM 41.4% | [14]; at 1.2 µM -15% | [14]; at 3.7 µM -13% | [14]; at 11.0 µM -19% | [14]; at 33.0 µM -18% | [14]; at 100.0 µM 12%
active: [3]; [16] 99% | [4]; [16] 99% | [7]; at 100.0 µM 72% | [8]; [16] 80% | [13]; [16] 100%

CNc1nc(C)nc2c1cnn2-c1ccc([N+](=O)[O-])cc1
active: [3]; [16] 76% | [3]; at 50.0 µM 79.2% | [3]; at 100.0 µM 88% | [6]; [16] 83% | [12]; at 100.0 µM 80% | [13]; [16] 91% | [14]; at 33.0 µM 89% | [14]; at 100.0 µM 92%
inactive: [1]; at 1.2 µM -1% | [1]; at 3.7 µM -6% | [1]; at 11.0 µM 10% | [1]; at 33.0 µM 26% | [1]; at 100.0 µM 41% | [2]; at 1.2 µM 11% | [2]; at 3.7 µM 17% | [2]; at 11.0 µM 42% | [2]; at 33.0 µM 63% | [2]; at 100.0 µM 69% | [3]; at 1.2 µM -2% | [3]; at 3.7 µM -5% | [3]; [15] 1% | [3]; at 11.0 µM 16% | [3]; at 33.0 µM 68% | [4]; at 1.2 µM 0% | [4]; at 3.7 µM 0% | [4]; [15] -2% | [4]; at 11.0 µM 2% | [4]; at 33.0 µM -1% | [4]; [16] 31% | [4]; at 50.0 µM -1.35% | [4]; at 100.0 µM -2% | [5]; at 1.2 µM 11% | [5]; at 3.7 µM 2% | [5]; at 11.0 µM 22% | [5]; at 33.0 µM 24% | [5]; at 100.0 µM 25% | [6]; [15] 2% | [6]; at 50.0 µM 69.7% | [7]; at 1.2 µM -6% | [7]; at 3.7 µM -5% | [7]; at 11.0 µM -5% | [7]; at 33.0 µM -6% | [7]; at 100.0 µM -8% | [8]; [15] -4% | [8]; [16] 30% | [8]; at 50.0 µM 2% | [9]; at 1.2 µM -5% | [9]; at 3.7 µM -2% | [9]; [15] -2% | [9]; at 11.0 µM -12% | [9]; at 33.0 µM -12% | [9]; [16] 2% | [9]; at 50.0 µM -13.3% | [9]; at 100.0 µM -14% | [10]; at 1.2 µM -4% | [10]; at 3.7 µM 9% | [10]; at 11.0 µM 13% | [10]; at 33.0 µM 24% | [10]; at 100.0 µM 16% | [11]; at 1.2 µM -5% | [11]; at 3.7 µM -1% | [11]; at 11.0 µM 0% | [11]; at 33.0 µM -1% | [11]; at 100.0 µM -1% | [12]; at 1.2 µM 5% | [12]; at 3.7 µM 4% | [12]; at 11.0 µM 44% | [12]; at 33.0 µM 69% | [13]; [15] -8% | [13]; at 50.0 µM 57.5% | [14]; at 1.2 µM -1% | [14]; at 3.7 µM 16% | [14]; at 11.0 µM 49%
